Rows were chosen to be rich in hits. Some 21% of all compounds tested hit in one or more screens of this group.
Pf growth 96h: inhibits malaria parasite growth, 96 h; 320,000 compounds, 6.9% hits; Potency, µM (highest dose often 28.7 µM), usual class: inhibitors; P. falciparum luciferase reporter growth, 96 h
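Parasite growth measured via integrated firefly luciferase reporter in P. falciparum. Infected erythrocytes at 2% hematocrit, 0.05% parasitemia final were treated 96 hours at 37 C under 5% CO2, and luminescence was read.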
CHX counter: affects cycloheximide protein synthesis inhibition readout, counter-screen; max response, %; cell reporter, cycloheximide protein synthesis inhibition counterscreen; 300,000 compounds, 12% hits; AID 2314; in the data active = max response mostly above about 13%, no sharp cut-off; inactive = mostly below about 14%; also: read at 38.3 µM for the half of the compounds with a filed dose
Pf growth 48h: inhibits P. falciparum growth in the first generation, 48 h. AID 504832. P. falciparum luciferase growth in erythrocytes, 48 h. Potency, µM (series often up to 28.7 µM), hits mostly inhibitors. 310,000 compounds, 5.9% hits
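In quantitative HTS format, infected erythrocytes bearing luciferase-reporter parasites were treated for a single generation at 37 C. Luminescence after adding detection reagent served as the growth measure.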
Shiga toxin inh: inhibitors of Shiga toxin in Vero cells; Vero cells, Shiga toxin protein synthesis inhibition reporter; inhibition, % at 38.7 µM; 290,000 compounds, 9.2% hits; in the data active = inhibition mostly above about 28%, no sharp cut-off; inactive = mostly below about 43%
Large screens that a line does not name were inactive. Unless noted, calls follow the shape of the dose curve; as a rule, active = well fitted inhibition curve with a large enough effect; inconclusive = small, poorly fitted or top-dose-only effect, or another doubt; inactive = no such curve, though single readings can be large or run the other way.

CN(CC(=O)Nc1ccc(Cl)c(C(F)(F)F)c1)C(=O)CNC(=O)C1CCCCC1	none (no result: CHX counter, Shiga toxin inh)
C[n+]1cccc(/C=N/NC(=O)CC23CC4CC(CC(C4)C2)C3)c1	Pf growth 96h 0.586µM, Pf growth 48h inconclusive
COc1ccc(CC(=O)NCC2(c3ccc(OC)c(OC)c3)CCCC2)cc1	none
O=C(/C=C/Nc1ccccc1Br)c1ccccn1	Pf growth 96h inconclusive
Cc1noc(C)c1COc1ccccc1C(=O)N(C)Cc1ccc(F)cc1	none (no result: CHX counter, Shiga toxin inh)
CC(=O)C1=C(C)NC(SCC(=O)c2ccc(C)cc2)=C(C#N)C1c1ccco1 (stereo not drawn)	Pf growth 96h 6.57µM, Pf growth 48h 9.28µM
COc1ccc(OC)c(N2Cc3cc(C)c(C)cc3C2)c1	CHX counter 13.7, Pf growth 48h 2.94µM (no result: Pf growth 96h)
CCN(CC)CCCN(c1ccccc1)C1Cc2ccccc2C1	Pf growth 96h inconclusive, Pf growth 48h 1.9µM (no result: CHX counter, Shiga toxin inh)
O=C(Nc1ccccc1)NN(C(=O)CCl)c1ccccc1	Pf growth 96h inconclusive, Pf growth 48h 13µM
CC1(C)C(=O)OC(/C=C\c2cccc([N+](=O)[O-])c2)C(C)(C)C1=O (stereo not drawn)	none
Cc1ccc(/C=N/Nc2ncnc3nc[nH]c23)cc1	CHX counter 38, Shiga toxin inh 147
O=C(Nc1ccc2c(c1)OCCO2)c1ccccn1	CHX counter 12
C=CCc1cccc(C=Nc2c[nH]c(=O)[nH]c2=O)c1O	none (no result: Shiga toxin inh)
O=C(N1CCN(Cc2ccc3c(c2)OCO3)CC1)C(Cl)(Cl)Cl	Pf growth 96h inconclusive, CHX counter 17, Pf growth 48h inconclusive, Shiga toxin inh 67
O=C(O)c1cc(N/N=C/c2ccc(-c3ccc(F)cc3)o2)ccc1Cl	CHX counter 46, Shiga toxin inh 152
COc1ccc(S(=O)(=O)N2CCOC23CCN(S(=O)(=O)c2ccc(Cl)cc2)CC3)cc1	Pf growth 96h inconclusive, Pf growth 48h 12µM (no result: CHX counter, Shiga toxin inh)
CCCOc1ccc(C(=O)Nc2ccc(S(=O)(=O)N3C[C@@H]4C[C@@H](C3)c3cccc(=O)n3C4)cc2)cc1	Pf growth 96h 4.7µM, Pf growth 48h 2.1µM (no result: CHX counter, Shiga toxin inh)
CCOc1ccccc1N(CC(=O)Nc1ccccc1F)S(=O)(=O)c1ccccc1	Pf growth 96h inconclusive, Pf growth 48h 10.4µM
COc1ccccc1N(CC(=O)N1CCOCC1)S(C)(=O)=O	Pf growth 96h inconclusive
COc1ccc(OCCCC(=O)Nc2cc(S(=O)(=O)N3CCCCC3)ccc2OC)cc1	Pf growth 96h 9.3µM, Pf growth 48h 12µM (no result: CHX counter, Shiga toxin inh)
CN(C)c1ccc(Nc2ncnc3ccc(Br)cc23)cc1	none (no result: Shiga toxin inh)
CC(=O)c1ccc(NC(=O)c2ccn(C(=O)OCC(C)C)n2)cc1	CHX counter 70.7, Shiga toxin inh 55.8
Cc1cccnc1NC(=O)C(c1ccccc1)c1ccccc1	none
COc1ccc(NC(=O)CCCC(=O)OCC(=O)c2cccc(OC)c2)cc1	Pf growth 48h inconclusive
COc1ccc(CCNC(=O)c2cc(S(=O)(=O)N(C)C)ccc2N2CCCC2)cc1	none
Cc1ccc(NC(=O)CN(C)C(=O)c2n[nH]c(=O)c3ccccc23)cc1	none
Cc1ccc(NC(=O)CN(C)C(=O)c2ccc(NC(=O)CC3SC(N4CCCC4)=NC3=O)cc2)cc1 (stereo not drawn)	Pf growth 96h inconclusive (no result: CHX counter, Shiga toxin inh)
Cc1nnc(NN2CCOCC2)[nH]c1=O	none
COc1ccc(NC(=O)c2cccc(OC(=S)N3CCOCC3)c2)cc1	Pf growth 48h inconclusive
COc1cccc(C(=O)/C=C2\Sc3ccccc3N2C)c1	CHX counter 31, Shiga toxin inh 84
CCOC(=O)C1(Cc2cccc(OC)c2)CCN(Cc2cccn2-c2nccs2)CC1	Pf growth 96h inconclusive, Pf growth 48h 12µM
COc1ccc(CNC(=O)CN2C(=O)c3ccc([N+](=O)[O-])cc3C2=O)cc1	none
CCOC(=O)c1c(C)[nH]c(C(=O)C(C)OC(=O)c2cccc(OCc3c(C)noc3C)c2)c1C (stereo not drawn)	CHX counter 17
COc1ccc(-c2[nH]ncc2CN2CCC(N3CCSCC3)CC2)cc1F	none
Cn1nnnc1SCc1nnc(-c2ccc(F)cc2)o1	CHX counter 21.9, Shiga toxin inh 38.9 (no result: Pf growth 96h)
NC(=O)C1CCN(Cc2nc3ccccc3c(=O)[nH]2)CC1	none (no result: Pf growth 96h)
CCOC(=O)N1CCc2c(sc3ncn(C)c(=O)c23)C1	Pf growth 96h inconclusive
CCC(=O)N1N=C(c2ccc(NS(C)(=O)=O)cc2)CC1c1ccc(N(C)C)cc1 (stereo not drawn)	CHX counter 30, Shiga toxin inh 72
c1ccc(COc2ccc(OCCn3cncn3)cc2)cc1	CHX counter 25.1, Shiga toxin inh 53.8 (no result: Pf growth 96h)
COc1ccc2c(c1)-c1c(ssc1=S)C(C)(C)N2C(=O)CSC1=NCCS1	none
CN(C(=O)COc1nc2ccccc2s1)c1ccccc1	Shiga toxin inh 23 (no result: Pf growth 96h, Pf growth 48h)
Cc1cc(C)cc(CN2CCC(Oc3ccc(C(=O)N4CCCC4)cc3)CC2)c1	Pf growth 48h 11.7µM
c1ccc(Cn2c[n+](Cc3ccccc3)cn2)cc1	none
COc1ccc(C(=O)NCCNc2nc3ccc(C)cc3cc2C#N)cc1	Pf growth 96h 9.3µM, CHX counter 23, Pf growth 48h inconclusive, Shiga toxin inh 34
CCNC(=O)Cn1cc(C(F)(F)F)cc(Cl)c1=O	none
O=C(O)c1ccccc1NN=C1CCCCC1	CHX counter 57, Shiga toxin inh 110
C(=N\Nc1nc2ccccc2[nH]1)/c1cccc2cccnc12	Pf growth 96h 1.7µM, CHX counter 47, Pf growth 48h 1.7µM, Shiga toxin inh 79
Cc1ccc2cc(CCNC(=O)c3ccc(C)c([N+](=O)[O-])c3)c(=O)[nH]c2c1	Pf growth 96h 4.7µM, Pf growth 48h inconclusive
CN(C(=O)COC(=O)c1n[nH]c(=O)c2ccccc12)c1ccccc1	none (no result: CHX counter, Shiga toxin inh)
CS(=O)(=O)N1N=C(c2ccccc2)CC1c1cccs1 (stereo not drawn)	Pf growth 96h inconclusive
Nn1c(SCC(=O)N2CCCc3ccccc32)nnc1-c1ccc(Cl)cc1	Pf growth 96h 12µM
COc1ccc(N2CCN(S(=O)(=O)CCNC(=O)COc3cccc(OC)c3)CC2)cc1	Pf growth 96h inconclusive
CCCCCCNCC(=O)N1CCC(Cc2ccccc2)CC1	Pf growth 96h inconclusive
CC(OC(=O)c1ccc2c(c1)S(=O)(=O)c1ccccc1C2=O)C(N)=O (stereo not drawn)	none
O=C(N1CCOCC1)N1CCc2ccccc21	Pf growth 96h 11.7µM
O=C(C(Cl)Cl)N1c2ccccc2OCC1c1ccccc1 (stereo not drawn)	Pf growth 96h inconclusive, Pf growth 48h inconclusive
COc1ccc(C)cc1NC(=O)C(Sc1nncn1C)c1ccccc1 (stereo not drawn)	none
CC(C)(C)OC(=O)N1CCC(NC(=O)c2nc[nH]c2C(=O)N2CCN(C(=O)OC(C)(C)C)CC2)CC1	Pf growth 96h inconclusive, Pf growth 48h 10µM (no result: CHX counter, Shiga toxin inh)
O=C(O)/C=C/c1cc(F)c(S(=O)(=O)N2CCN(S(=O)(=O)c3ccc4c(c3)OCCO4)CC2)cc1F	none (no result: Pf growth 96h, Pf growth 48h)
CCc1ccc(C(=O)Nc2cc(C)on2)o1	Shiga toxin inh 89
COCCCn1c(-c2ccc(Cl)cc2)n[nH]c1=S	Pf growth 96h inconclusive (no result: Pf growth 48h)
NC(=O)CC(NC(=O)Cc1ccc(Cl)cc1)c1ccc(NCCN2CCOCC2)c([N+](=O)[O-])c1 (stereo not drawn)	Pf growth 96h inconclusive
O=C(c1ccc(-c2cccc(C(F)(F)F)c2)o1)N1CCCC(C(F)(F)F)C1 (stereo not drawn)	Pf growth 96h inconclusive (no result: CHX counter, Shiga toxin inh)
Cc1cccc(C)c1NC(=O)CNC(=O)CCNC(=O)c1ccco1	none (no result: CHX counter, Shiga toxin inh)
O=C(NC1CCN(C(=O)Nc2cccc(Cl)c2)CC1)c1ccco1	none
